The molecules below were run on Chordin-like protein 2 (CHRDL2) (assay: compounds binding chordin-like 2 – biochemical, small-molecule microarray, 635 nm fluorescence, primary screen (AID 1126;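 also: printed compound slides probed with Chrdl2 protein at 4 µg/mL for 1 h at 4 C; score merges 667 nm emission intensity with signal to noise over three replicate slides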)). Settings: fluorescence 635 nm, higher = more signal.
`CCOC(=O)C[C@H]1[C@H](OC(=O)Cc2ccc3c(c2)OCO3)[C@@H](NC(=O)c2ccc(-c3ccccc3)cc2)c2cc(OCCCO)ccc2N1C(=O)c1ccccc1` was tested, and the composite z-score was 0.379. In the case of `CC(c1ccccc1)C(O)C1C=CC2C(=O)NC(=O)C2N1Nc1ccccn1` (centres undefined), the composite z-score is reported as 0.407. With `COc1ccc(C#Cc2ccc3c(c2)[C@]2(C(=O)N3)[C@H](c3ccc(O)cc3)N3[C@H](c4ccccc4)[C@H](c4ccccc4)OC(=O)[C@H]3[C@@H]2C(=O)NC[C@H](O)c2ccccc2)cc1` the composite z-score was 0.0813. `O=C1O[C@H](c2ccccc2)[C@H](c2ccccc2)N2[C@H]1[C@@H](C(=O)O)[C@]1(C(=O)Nc3ccc(C#CC4(O)CCCCCC4)cc31)[C@H]2c1ccc(OCCO)cc1` showed a composite z-score of -0.862. Work on `NCCCCCCNC(=O)[C@H]1C[C@H]2C(=O)NCC(=O)N2[C@H]1c1cccc(OCCO)c1` yielded a composite z-score of 1.37. With `C=CCOC(=O)[C@H]1[C@@H]2C(=O)O[C@@H](c3ccccc3)[C@@H](c3ccccc3)N2[C@@H](c2ccc(OCCOC(=O)[C@@H]3C[C@@H]4C(=O)NCC(=O)N4[C@@H]3c3ccc(O)cc3)cc2)[C@]12C(=O)Nc1ccccc12` the composite z-score was 1.32. `[N-]=[N+]=Nc1ccccc1C[C@]1(C(=O)NCCN2CCOCC2)N=C(c2ccc(OCCCO)cc2)O[C@H]1c1ccccc1` showed a composite z-score of 0.497. `CC(C)N1C(=O)C[C@@](C(=O)NCc2ccccc2)(c2ccc([N+](=O)[O-])cc2)[C@H]1c1ccc(CO)cc1` gave a composite z-score of -0.791. `O=C1OCCC/C=C\[C@H]2OC34C=CCN(Cn5nnc6ccccc65)C(=O)[C@H]3N(CCCCCO)C(=O)[C@@H]4C12` (some centres undefined) gave a composite z-score of -0.977. Work on `NCCCCCNC(=O)[C@H]1C[C@H]2C(=O)NCC(=O)N2[C@H]1c1cccc(OCCO)c1` yielded a composite z-score of 0.636. Molecule `CN1C=C(C(=O)OCCS(C)(=O)=O)C(C(=O)OCCS(C)(=O)=O)=CC(CCCO)=CC1C1CC1` (centres undefined) has a composite z-score of -0.705. With `COCCOC(=O)N1C(=O)[C@@]2(c3cc(C#CC4=CCCCC4)ccc31)[C@H](C(=O)NC[C@H](O)c1ccccc1)[C@H]1C(=O)O[C@H](c3ccccc3)[C@H](c3ccccc3)N1[C@@H]2c1ccc(O)cc1` the composite z-score was 1.12. With `CCCCCCCCCCC(O)C1C=CC2C(=O)N(Cc3ccccc3)C(=O)C2N1n1cnnc1` (centres undefined) the composite z-score was -0.686. `Cc1ccccc1C(O)C1C=CC2C(=O)N(C)C(=O)C2N1N1CCCCC1` (centres undefined) gave a composite z-score of 0.642. With `CC(=O)NCCCC[C@@H]1NC(=O)[C@@H]2C[C@H](C(=O)NCCCCCCNC(=O)CS)[C@H](c3ccc(O)cc3)N2C1=O` the composite z-score was -0.573. `C=CCOC(=O)[C@H]1[C@@H]2C(=O)O[C@@H](c3ccccc3)[C@@H](c3ccccc3)N2[C@@H](c2ccc(OCCOC(=O)[C@@H]3C[C@@H]4C(=O)N5CCC[C@H]5C(=O)N4[C@@H]3c3ccc(O)cc3)cc2)[C@]12C(=O)Nc1ccccc12` gave a composite z-score of 1.03. In the case of `C=CCC(OC(C)=O)[C@@H]1[C@@H](N(Cc2ccc(-c3ccccc3)cc2)C(=O)Cc2ccc(OC)cc2)c2cc(OCCCO)ccc2N1C(=O)c1ccc2ccccc2n1` (some centres undefined), the composite z-score is reported as 0.0504. `COC(=O)C(CC#Cc1ccc2c(c1)[C@]1(C(=O)N2)[C@H](C(=O)NC[C@H](O)c2ccccc2)[C@H]2C(=O)O[C@H](c3ccccc3)[C@H](c3ccccc3)N2[C@@H]1c1ccc(OCCO)cc1)C(=O)OC` gave a composite z-score of 0.75. For `COc1ccc(C(O)C2C=CC3C(=O)N(c4ccccc4)C(=O)C3N2Nc2ccc([N+](=O)[O-])cc2)cc1OCc1ccccc1` (centres undefined), the composite z-score was 0.471. `CC(=O)NCCCC[C@@H]1NC(=O)[C@@H]2C[C@H](C(=O)NCCCCN(C)C)[C@H](c3ccc(O)cc3)N2C1=O` was tested, and the composite z-score was 0.46. Molecule `CC(C)C(=C=CC[C@H](O)c1cccc(OCCO)c1)C[C@H](O)COCc1ccccc1` has a composite z-score of -0.101. Molecule `CC(C)C(=C=CC[C@@H](O)c1ccccc1OCCO)C[C@@H](O)c1ccccn1` has a composite z-score of -0.0374. Molecule `O=C1O[C@@H](c2ccccc2)[C@@H](c2ccccc2)N2[C@@H](c3ccccc3OCCO)[C@]3(C(=O)Nc4ccc(C#CC5(O)CCCCCC5)cc43)[C@@H](C(=O)Nc3nc4ccccc4s3)[C@H]12` has a composite z-score of 0.784. `C=CCN1C(=O)[C@]2(O[C@H](CCO)[C@@H]([Si](C)(C)c3ccc(OC)cc3)[C@@H]2C)c2cc(NC(=O)[C@H](C)O)ccc21` showed a composite z-score of 0.174.

These molecules were tested against Concanavalin-A (Canavalia ensiformis) (UniProt P02866) (assay: compounds binding concanavalin A lectin – biochemical, small-molecule microarray, Alexa647 label, 635 nm, artefact control for SMM control protein annotation, primary screen (AID 1127;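 also: z combines 667 nm emission intensity with signal-to-noise across three replicate slides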)). Settings: ConA-A647 binding fluorescence, higher = more signal.
Concanavalin-A (Canavalia ensiformis), sequence (P02866 whole entry, looked up): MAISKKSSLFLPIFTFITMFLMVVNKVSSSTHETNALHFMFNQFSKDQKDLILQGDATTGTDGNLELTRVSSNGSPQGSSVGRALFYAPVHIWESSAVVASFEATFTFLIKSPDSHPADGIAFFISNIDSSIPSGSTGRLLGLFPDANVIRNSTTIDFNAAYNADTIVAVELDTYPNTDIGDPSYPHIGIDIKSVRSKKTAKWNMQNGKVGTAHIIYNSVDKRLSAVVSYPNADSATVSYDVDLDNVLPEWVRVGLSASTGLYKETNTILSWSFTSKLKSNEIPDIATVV
Molecule `CCCN1C(=O)[C@@]2(CCC(=O)OC(C)(C)C)N=C(c3ccc(OCCCO)cc3)O[C@H]2c2ccccc21` has a composite z-score of 0.958. Work on `O=C(O)[C@H]1C[C@H]2C(=O)NCC(=O)N2[C@H]1c1ccc(O)cc1` yielded a composite z-score of 0.482. `CC(C)c1ccc(NN2C(C(O)c3ccc(N(C)C)cc3)C=CC3C(=O)N(c4ccccc4)C(=O)C32)cc1` (centres undefined) was tested, and the composite z-score was 1.16. For `CCC[C@@H]1C=C(C(=O)O)[C@H](c2ccc(C)cc2)N1S(=O)(=O)c1ccc(C)cc1`, the composite z-score was 0.757. Molecule `CC(C)c1ccc(NN2C(C(O)c3c(F)cccc3Cl)C=CC3C(=O)N(c4ccccc4)C(=O)C32)cc1` (centres undefined) has a composite z-score of 1.11. In the case of `CC(C)=CCCC(C)=CC(O)C1C=CC2C(=O)N(c3ccccc3)C(=O)C2N1Nc1ccccc1` (centres undefined), the composite z-score is reported as 1.14. With `COCC1=C2[C@@H](CCc3ccccc3)OB(O)C[C@@H]2[C@@H]2C(=O)N(Cc3ccccc3)C(=O)[C@@H]2C1` the composite z-score was -0.777. `COC(=O)[C@@]1(Cc2ccc(OC)cc2)[C@H]2c3cc(C(=O)N4CCCC4)n(CCc4c[nH]c5cc(F)ccc45)c3C[C@H]2CN1C(=O)c1ccccc1` gave a composite z-score of 0.871. Work on `CC(C)N1CC=CC23O[C@@H]4C=CCOC(=O)[C@@H]4[C@H]2C(=O)N(CCO)[C@@H]3C1=O` (some centres undefined) yielded a composite z-score of -0.329. For `COC(=O)C(CC#Cc1ccc2c(c1)[C@]1(C(=O)N2)[C@H](c2ccc(OCCO)cc2)N2[C@H](c3ccccc3)[C@H](c3ccccc3)OC(=O)[C@H]2[C@@H]1C(=O)NC[C@H](O)c1ccccc1)C(=O)OC`, the composite z-score was 1.14. Molecule `CC(C)NC(=O)[C@@]1(Cc2ccccc2I)c2ccccc2C(=O)N(Cc2ccccc2)[C@H]1c1ccc(CO)cc1` has a composite z-score of 0.968. With `CCOC(=O)C[C@H]1[C@H](OC(=O)Cc2ccc3c(c2)OCO3)[C@@H](NC(=O)c2ccc(-c3ccccc3)cc2)c2cc(OCCCO)ccc2N1C(=O)c1ccccc1` the composite z-score was 0.645. With `CC(c1ccccc1)C(O)C1C=CC2C(=O)NC(=O)C2N1Nc1ccccn1` (centres undefined) the composite z-score was 0.901. Molecule `COc1ccc(C#Cc2ccc3c(c2)[C@]2(C(=O)N3)[C@H](c3ccc(O)cc3)N3[C@H](c4ccccc4)[C@H](c4ccccc4)OC(=O)[C@H]3[C@@H]2C(=O)NC[C@H](O)c2ccccc2)cc1` has a composite z-score of 1.17. Molecule `O=C1O[C@H](c2ccccc2)[C@H](c2ccccc2)N2[C@H]1[C@@H](C(=O)O)[C@]1(C(=O)Nc3ccc(C#CC4(O)CCCCCC4)cc31)[C@H]2c1ccc(OCCO)cc1` has a composite z-score of 1.06. `NCCCCCCNC(=O)[C@H]1C[C@H]2C(=O)NCC(=O)N2[C@H]1c1cccc(OCCO)c1` gave a composite z-score of 1.1. `C=CCOC(=O)[C@H]1[C@@H]2C(=O)O[C@@H](c3ccccc3)[C@@H](c3ccccc3)N2[C@@H](c2ccc(OCCOC(=O)[C@@H]3C[C@@H]4C(=O)NCC(=O)N4[C@@H]3c3ccc(O)cc3)cc2)[C@]12C(=O)Nc1ccccc12` showed a composite z-score of 1.11. `[N-]=[N+]=Nc1ccccc1C[C@]1(C(=O)NCCN2CCOCC2)N=C(c2ccc(OCCCO)cc2)O[C@H]1c1ccccc1` gave a composite z-score of 0.702. `CC(C)N1C(=O)C[C@@](C(=O)NCc2ccccc2)(c2ccc([N+](=O)[O-])cc2)[C@H]1c1ccc(CO)cc1` gave a composite z-score of -0.0974. `O=C1OCCC/C=C\[C@H]2OC34C=CCN(Cn5nnc6ccccc65)C(=O)[C@H]3N(CCCCCO)C(=O)[C@@H]4C12` (some centres undefined) showed a composite z-score of -0.702. `NCCCCCNC(=O)[C@H]1C[C@H]2C(=O)NCC(=O)N2[C@H]1c1cccc(OCCO)c1` showed a composite z-score of 1.16. In the case of `CN1C=C(C(=O)OCCS(C)(=O)=O)C(C(=O)OCCS(C)(=O)=O)=CC(CCCO)=CC1C1CC1` (centres undefined), the composite z-score is reported as 0.183. With `COCCOC(=O)N1C(=O)[C@@]2(c3cc(C#CC4=CCCCC4)ccc31)[C@H](C(=O)NC[C@H](O)c1ccccc1)[C@H]1C(=O)O[C@H](c3ccccc3)[C@H](c3ccccc3)N1[C@@H]2c1ccc(O)cc1` the composite z-score was 1. Work on `CCCCCCCCCCC(O)C1C=CC2C(=O)N(Cc3ccccc3)C(=O)C2N1n1cnnc1` (centres undefined) yielded a composite z-score of 1.04. Molecule `Cc1ccccc1C(O)C1C=CC2C(=O)N(C)C(=O)C2N1N1CCCCC1` (centres undefined) has a composite z-score of 1.09. For `CC(=O)NCCCC[C@@H]1NC(=O)[C@@H]2C[C@H](C(=O)NCCCCCCNC(=O)CS)[C@H](c3ccc(O)cc3)N2C1=O`, the composite z-score was 0.647. Molecule `C=CCOC(=O)[C@H]1[C@@H]2C(=O)O[C@@H](c3ccccc3)[C@@H](c3ccccc3)N2[C@@H](c2ccc(OCCOC(=O)[C@@H]3C[C@@H]4C(=O)N5CCC[C@H]5C(=O)N4[C@@H]3c3ccc(O)cc3)cc2)[C@]12C(=O)Nc1ccccc12` has a composite z-score of 0.93. Work on `C=CCC(OC(C)=O)[C@@H]1[C@@H](N(Cc2ccc(-c3ccccc3)cc2)C(=O)Cc2ccc(OC)cc2)c2cc(OCCCO)ccc2N1C(=O)c1ccc2ccccc2n1` (some centres undefined) yielded a composite z-score of 0.177. `COC(=O)C(CC#Cc1ccc2c(c1)[C@]1(C(=O)N2)[C@H](C(=O)NC[C@H](O)c2ccccc2)[C@H]2C(=O)O[C@H](c3ccccc3)[C@H](c3ccccc3)N2[C@@H]1c1ccc(OCCO)cc1)C(=O)OC` was tested, and the composite z-score was 1.02. `COc1ccc(C(O)C2C=CC3C(=O)N(c4ccccc4)C(=O)C3N2Nc2ccc([N+](=O)[O-])cc2)cc1OCc1ccccc1` (centres undefined) showed a composite z-score of 1.14. For `CC(=O)NCCCC[C@@H]1NC(=O)[C@@H]2C[C@H](C(=O)NCCCCN(C)C)[C@H](c3ccc(O)cc3)N2C1=O`, the composite z-score was -0.612. Molecule `CC(C)C(=C=CC[C@H](O)c1cccc(OCCO)c1)C[C@H](O)COCc1ccccc1` has a composite z-score of 0.0514. In the case of `CC(C)C(=C=CC[C@@H](O)c1ccccc1OCCO)C[C@@H](O)c1ccccn1`, the composite z-score is reported as 0.451. For `O=C1O[C@@H](c2ccccc2)[C@@H](c2ccccc2)N2[C@@H](c3ccccc3OCCO)[C@]3(C(=O)Nc4ccc(C#CC5(O)CCCCCC5)cc43)[C@@H](C(=O)Nc3nc4ccccc4s3)[C@H]12`, the composite z-score was 0.723. In the case of `C=CCN1C(=O)[C@]2(O[C@H](CCO)[C@@H]([Si](C)(C)c3ccc(OC)cc3)[C@@H]2C)c2cc(NC(=O)[C@H](C)O)ccc21`, the composite z-score is reported as 1.01.

— PubChem BioAssay
